Outcome data for 2 compounds are collected here from PubChem BioAssay AID1645850 (National Center for Advancing Translational Sciences (NCATS), 2021).

Records with an inconclusive call do not appear. Active and inactive are the calls of the source. Calls follow the shape of the dose curve; as a rule, active = well fitted curve in the direction sought with a large enough effect in the repeat runs; inconclusive = weak or mixed curves, or another doubt; inactive = no such curve, though single readings can be large or run the other way.

This assay can be described thus: Comparison of Janus kinase inhibitors to block the type I interferon pathway in human skeletal muscle cells: CTG Counterscreen. The conditions noted are these: human skeletal muscle cells viability, CellTiter-Glo ATP luminescence; series mostly up to 45.9 µM. From the text:
Assay Submitter (PI): Travis B. Kinder Ph.D.
National Center for Advancing Translational Sciences (NCATS)
The family of Janus kinases (JAK1, JAK2, JAK3, TYK2) mediate signal transduction from cytokine receptors through phosphorylation and activation of intracellular signaling pathways and transcription factors. Small molecule antagonists of JAKs (jakinibs) have been developed with varying selectivity for the use in malignancies and immune regulation. […] We have assayed a library of 48 jakinibs for their ability to inhibit the JAK1/TYK2-dependent type I interferon (IFN) - major histocompatibility complex (MHC) class I pathway in human skeletal muscle cells genome-engineered to fuse a pro-luminescent HiBiT peptide to endogenous MHC class I.
The assay utilized CRISPR/Cas9 genome-engineered immortalized human myoblasts, C25cl48, where a pro-luminescent reporter HiBit was fused to the C-terminus of endogenous MHC class I allele HLA-B*08:01 (HLA-B HiBit myoblasts) (Kinder et al., 2020). […] After 24 hrs of treatment, cells were assayed by CellTiter-Glo Luminescent Cell Viability Assay (Promega) and luminescence measured by a ViewLux 1430 Ultra HTS (Perkin Elmer). […]
7; Detector; 5 sec; Measure luminescence with ViewLux 1430 Ultra HTS (Perkin Elmer). […]

Regarding `CC(C)(O)/C=C\C(=O)[C@](C)(O)[C@H]1[C@H](O)C[C@]2(C)[C@@H]3CC=C4[C@@H](C=C(O)C(=O)C4(C)C)[C@]3(C)C(=O)C[C@@]12C`, the call was inactive.

For the compound `CC1CCCCCC(=O)c2c(O)cc(O)cc2CC(=O)O1` (configuration not stated), the compound was called inactive.
